From PubChem BioAssay AID1159580 (chemical genetic matrix, 2015)
The whole screen tested about 5,500 compounds, of which about 2,000 (36%) were called active. Another 18% or so got no clear call; they are omitted. Rule as the data show it: active = normalized growth mostly below about 0.91 (no sharp cut-off); inconclusive = no clear call, values can overlap the other calls; inactive = mostly above about 0.92. The list shows a part of the results.

Experiment: chemical genetic growth profiling, strain panel (AID 1159580);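 also: tested at 20 µM; growth read once vehicle control cultures reached saturation at 30 °C; 1 = growth at the plate median or of vehicle wells; lower values mean less growth of the strain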
Details: growth OD

Measured: normalized growth

Cc1ncc([N+](=O)[O-])n1CCO
inactive: S. cerevisiae deletion strains, locus YJR075W, strain HOC1, hits give low values 1.01 | S. cerevisiae deletion strains, locus YKL009W, strain mrt4, hits give low values 0.969 | S. cerevisiae deletion strains, locus YKL068W, hits give low values 0.99 | S. cerevisiae deletion strains, locus YKL085W, strain MDH1 (second series), hits give low values 0.985 | S. cerevisiae deletion strains, locus YKL085W, strain MDH1, hits give low values 0.985 | S. cerevisiae deletion strains, locus YKL160W, strain elf1, hits give low values 0.955 | S. cerevisiae deletion strains, locus YKL190W, strain CNB1, hits give low values 0.99 | S. cerevisiae deletion strains, locus YKR001C, strain vps1, hits give low values 1 | S. cerevisiae deletion strains, locus YKR026C, strain gcn3, hits give low values 0.984 | S. cerevisiae deletion strains, locus YKR091W, strain srl3, hits give low values 0.962 | S. cerevisiae deletion strains, locus YLL001W, strain dnm1, hits give low values 0.926 | S. cerevisiae deletion strains, locus YLL026W, hits give low values 0.977 | S. cerevisiae deletion strains, locus YLL041C, strain sdh2, hits give low values 0.98 | S. cerevisiae deletion strains, locus YLR027C, strain aat2, hits give low values 0.98 | S. cerevisiae deletion strains, locus YLR039C, strain RIC1, hits give low values 0.972 | S. cerevisiae deletion strains, locus YLR058C, strain SHM2, hits give low values 0.97 | S. cerevisiae deletion strains, locus YLR102C, strain apc9, hits give low values 0.991 | S. cerevisiae deletion strains, locus YLR113W, strain HOG1, hits give low values 1.05 | S. cerevisiae deletion strains, locus YLR221C, strain rsa3, hits give low values 0.941 | S. cerevisiae deletion strains, locus YLR258W, strain gsy2, hits give low values 0.988 | S. cerevisiae deletion strains, locus YLR262C, strain YPT6 (second series), hits give low values 0.964 | S. cerevisiae deletion strains, locus YLR262C, strain YPT6, hits give low values 0.907 | S. cerevisiae deletion strains, locus YLR268W, strain sec22, hits give low values 1.08 | S. cerevisiae deletion strains, locus YLR320W, strain mms22, hits give low values 0.948 | S. cerevisiae deletion strains, locus YLR330W, strain CHS5, hits give low values 0.987 | S. cerevisiae deletion strains, locus YLR342W, strain FKS1 (second series), hits give low values 0.982 | S. cerevisiae deletion strains, locus YLR342W, strain FKS1, hits give low values 0.978 | S. cerevisiae deletion strains, locus YLR357W, strain rsc2, hits give low values 0.973 | S. cerevisiae deletion strains, locus YLR370C, strain arc18, hits give low values 0.972 | S. cerevisiae deletion strains, locus YLR371W, strain rom2, hits give low values 0.975 | S. cerevisiae deletion strains, locus YLR384C, strain iki3, hits give low values 0.982 | S. cerevisiae deletion strains, locus YLR418C, strain cdc73, hits give low values 0.991 | S. cerevisiae deletion strains, locus YML016C, strain PPZ1, hits give low values 0.986 | S. cerevisiae deletion strains, locus YML032C, strain rad52, hits give low values 1.01 | S. cerevisiae deletion strains, locus YML120C, strain ndi1, hits give low values 0.942 | S. cerevisiae deletion strains, locus YML124C, strain tub3, hits give low values 0.984 | S. cerevisiae deletion strains, locus YMR058W, strain fet3, hits give low values 0.983 | S. cerevisiae deletion strains, locus YMR078C, strain ctf18, hits give low values 0.976 | S. cerevisiae deletion strains, locus YMR125W, strain sto1, hits give low values 0.958 | S. cerevisiae deletion strains, locus YMR129W, hits give low values 0.98 | S. cerevisiae deletion strains, locus YMR205C, strain PFK2, hits give low values 0.936 | S. cerevisiae deletion strains, locus YMR223W, strain ubp8, hits give low values 0.952 | S. cerevisiae deletion strains, locus YMR231W, strain pep5, hits give low values 0.986 | S. cerevisiae deletion strains, locus YMR263W, strain SAP30, hits give low values 0.995 | S. cerevisiae deletion strains, locus YMR307W, strain GAS1, hits give low values 0.976 | S. cerevisiae deletion strains, locus YNL067W, strain RPL9B, hits give low values 0.994 | S. cerevisiae deletion strains, locus YNL071W, strain lat1, hits give low values 0.978 | S. cerevisiae deletion strains, locus YNL128W, strain TEP1, hits give low values 0.951 | S. cerevisiae deletion strains, locus YNL153C, strain GIM3, hits give low values 1.01 | S. cerevisiae deletion strains, locus YNL183C, strain NPR1, hits give low values 1.03 | S. cerevisiae deletion strains, locus YNL209W, strain ssb2, hits give low values 0.974 | S. cerevisiae deletion strains, locus YNL233W, strain BNI4, hits give low values 1.02 | S. cerevisiae deletion strains, locus YNL248C, strain rpa49, hits give low values 0.981 | S. cerevisiae deletion strains, locus YNL250W, strain rad50, hits give low values 0.975 | S. cerevisiae deletion strains, locus YNL271C, strain bni1, hits give low values 0.989 | S. cerevisiae deletion strains, locus YNL298W, strain CLA4, hits give low values 0.992 | S. cerevisiae deletion strains, locus YNL307C, strain MCK1, hits give low values 0.989 | S. cerevisiae deletion strains, locus YNL322C, strain KRE1 (second series), hits give low values 0.974 | S. cerevisiae deletion strains, locus YNL322C, strain KRE1, hits give low values 0.986 | S. cerevisiae deletion strains, locus YNR049C, strain mso1, hits give low values 0.96 | S. cerevisiae deletion strains, locus YNR052C, strain pop2, hits give low values 0.989 | S. cerevisiae deletion strains, locus YOL006C, strain TOP1, hits give low values 1 | S. cerevisiae deletion strains, locus YOL012C, strain htz1 0.99 | S. cerevisiae deletion strains, locus YOL147C, strain pex11, hits give low values 0.986 | S. cerevisiae deletion strains, locus YOR001W, strain rrp6, hits give low values 1 | S. cerevisiae deletion strains, locus YOR061W, strain CKA2, hits give low values 0.967 | S. cerevisiae deletion strains, locus YOR069W, strain VPS5, hits give low values 0.989 | S. cerevisiae deletion strains, locus YOR070C, strain gyp1, hits give low values 0.987 | S. cerevisiae deletion strains, locus YOR080W, strain dia2, hits give low values 0.977 | S. cerevisiae deletion strains, locus YOR083W, strain WHI5, hits give low values 0.954 | S. cerevisiae deletion strains, locus YOR106W, strain vam3, hits give low values 0.937 | S. cerevisiae deletion strains, locus YOR136W, strain idh2, hits give low values 0.984 | S. cerevisiae deletion strains, locus YOR144C, strain elg1, hits give low values 0.989 | S. cerevisiae deletion strains, locus YOR184W, strain ser1, hits give low values 0.998 | S. cerevisiae deletion strains, locus YOR231W, strain MKK1, hits give low values 1.06 | S. cerevisiae deletion strains, locus YOR265W, strain rbl2, hits give low values 0.985 | S. cerevisiae deletion strains, locus YOR270C, strain vph1, hits give low values 0.958 | S. cerevisiae deletion strains, locus YOR290C, strain snf2, hits give low values 0.91 | S. cerevisiae deletion strains, locus YOR316C, strain cot1, hits give low values 0.992 | S. cerevisiae deletion strains, locus YPL051W, strain arl3, hits give low values 0.978 | S. cerevisiae deletion strains, locus YPL055C, strain LGE1, hits give low values 0.974 | S. cerevisiae deletion strains, locus YPL078C, strain atp4, hits give low values 0.959 | S. cerevisiae deletion strains, locus YPL106C, strain sse1, hits give low values 0.943 | S. cerevisiae deletion strains, locus YPL240C, strain hsp82, hits give low values 0.983 | S. cerevisiae deletion strains, locus YPL241C, strain CIN2, hits give low values 0.982 | S. cerevisiae deletion strains, locus YPL256C, strain CLN2, hits give low values 1.1 | S. cerevisiae deletion strains, locus YPR119W, strain clb2, hits give low values 0.992 | S. cerevisiae deletion strains, locus YPR141C, strain kar3, hits give low values 0.982 | S. cerevisiae deletion strains, locus YPR163C, strain tif3, hits give low values 0.987 | S. cerevisiae deletion strains, locus YPR167C, strain met16, hits give low values 0.998 | S. cerevisiae deletion strains, strain wtn01, hits give low values 1.02 | S. cerevisiae strains, strain wild type, hits give low values 0.98
